Test results from PubChem BioAssay (Tox21).
Records with an inconclusive call do not appear. Where a call stands in place of a potency, no number is given. Unmarked numbers belong to inactive results. Activity calls are given as the source filed them. Unless noted, calls follow the shape of the dose curve; as a rule, active = well fitted curve in the direction sought with a large enough effect in the repeat runs; inconclusive = weak or mixed curves; inactive = no such curve, though single readings can be large; an effect the other way counts as inactive or inconclusive.

Legend:
[1] = biological target: Retinoic acid receptor RXR-alpha (Homo sapiens) (UniProt P19793); test: qHTS assay to identify small molecule agonists of the RXR signaling pathway (AID 1159527; calls by dose curve; also: nearly all actives have a fitted effect of over 35% in size; also: potency is read from the fitted curve at half-maximal effect)
Procedure, shortened: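 Fluorescence ratio readout (460 vs 530 nm) from GeneBLAzer RXR-alpha HEK 293T cells after 16 hr compound treatment; cells seeded 5 hr beforehand in low-serum, charcoal-stripped medium.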

[2] = qHTS assay to identify small molecule agonists of the RXR signaling pathway - cell viability counter screen (AID 1159529);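 also: HEK 293T cells carrying an RXR-alpha UAS beta-lactamase reporter; series mostly up to about 77 µM; nearly all actives have a fitted effect of over 50% in size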
Procedure, shortened: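 Viability read-out for the RXR-alpha agonist qHTS: luminescent CellTiter-Glo signal after 30 min at RT. HEK 293T bla reporter cells, 2% charcoal-stripped FBS, 16 hr compound incubation; tetraoctyl ammonium bromide as cytotoxic control.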

[3] = qHTS assay to identify small molecule antagonists of the retinoid acid receptor (RAR) signaling pathway - cell viability counter screen (AID 1159551); also: nearly all actives have a fitted effect of over 35% in size
Procedure, shortened: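 Retinol-stimulated (1 uM final) C3RL4 cells, compound 6 h, 37 C; readout CellTiter-Glo luminescence (ATP) after 30 min RT incubation.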

[4] = qHTS assay to identify small molecule antagonists of the retinoic acid receptor (RAR) signaling pathway (AID 1159552; also: nearly all actives have a fitted effect of over 50% in size)
Procedure, shortened: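 Using a RARE-driven luciferase construct in C3RL4 cells, retinol at 1 uM final provided the agonist stimulus while compounds were co-applied. After 6 hours at 37 C, luminescence was recorded to flag inhibitors of retinol signaling.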

Retinoic acid receptor RXR-alpha (Homo sapiens), sequence (P19793 whole entry, looked up): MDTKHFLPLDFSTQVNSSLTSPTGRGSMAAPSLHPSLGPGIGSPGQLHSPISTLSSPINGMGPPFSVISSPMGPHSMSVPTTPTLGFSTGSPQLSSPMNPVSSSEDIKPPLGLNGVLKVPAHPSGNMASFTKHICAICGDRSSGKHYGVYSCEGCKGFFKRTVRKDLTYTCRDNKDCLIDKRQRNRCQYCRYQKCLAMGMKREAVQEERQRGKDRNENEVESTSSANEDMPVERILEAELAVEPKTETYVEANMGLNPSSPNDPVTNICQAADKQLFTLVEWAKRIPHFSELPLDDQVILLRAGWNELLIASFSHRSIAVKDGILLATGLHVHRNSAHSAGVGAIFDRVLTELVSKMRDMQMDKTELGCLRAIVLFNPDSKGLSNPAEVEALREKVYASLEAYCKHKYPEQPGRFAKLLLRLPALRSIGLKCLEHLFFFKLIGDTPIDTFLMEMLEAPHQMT

CC(C)N(c1ccccc1)C(C)C
Potency [1]: inactive | outcome [2]: inactive | outcome [3]: inactive

O=C1CC(c2ccc(Cl)cc2)CC(=O)N1
Potency [1]: inactive | outcome [2]: inactive | outcome [3]: inactive

CCCCC(CC)COCCO (configuration not stated)
Potency [1]: inactive | outcome [2]: inactive | outcome [3]: inactive

O=S(=O)(O)CCN1CCN(CCO)CC1
Potency [1]: inactive | outcome [2]: inactive | outcome [3]: inactive

CC(C(=O)O)c1ccc2c(c1)CC(=O)c1ccccc1S2 (configuration not stated)
Potency [1]: inactive | outcome [2]: inactive | outcome [3]: inactive

CC/C=C\CC1=C(C)CCC1=O
Potency [1]: inactive | outcome [2]: inactive | outcome [3]: inactive

Cc1nc2n(c(=O)c1CCN1CCC(c3noc4cc(F)ccc34)CC1)CCC[C@H]2O
activation [1]: 4.51% [at 15.8 µM] | activity change, negative = cytotoxicity [2]: -5.89% [at 15.8 µM] | activity change, negative = cytotoxicity [3]: 0.276% [at 19 µM]

Cc1cccc(OCC(O)CNC(C)(C)C)c1C (configuration not stated)
Potency [1]: inactive | outcome [2]: inactive | outcome [3]: inactive

COc1cc(C(=S)N2CCOCC2)cc(OC)c1OC
Potency [1]: inactive | outcome [2]: inactive | outcome [3]: inactive

COc1cc(NS(=O)(=O)c2ccc(N)cc2)nc(OC)n1
Potency [1]: inactive | outcome [2]: inactive | outcome [3]: inactive

CN=C(NC#N)Nc1ccc(C2=NNC(=O)CC2C)cc1 (configuration not stated)
Potency [1]: inactive | outcome [2]: inactive | outcome [3]: inactive

C=COCCOCCOCCOC=C
Potency [1]: inactive | outcome [2]: inactive | outcome [3]: inactive

C=C(C)C(=O)OCc1ccccc1
Potency [1]: inactive | outcome [2]: inactive | outcome [3]: inactive

Cc1c(I)c(=O)n(-c2ccccc2)n1C
Potency [1]: inactive | outcome [2]: inactive | outcome [3]: inactive

CC(=O)NCCCCCC(=O)O
Potency [1]: inactive | outcome [2]: inactive | outcome [3]: inactive

COC(=O)CCc1ccc(OCC(O)CNC(C)C)cc1 (configuration not stated)
Potency [1]: inactive | outcome [2]: inactive | outcome [3]: inactive

OCCN(CCO)c1cccc(Cl)c1
Potency [1]: inactive | outcome [2]: inactive | outcome [3]: inactive

C=C1CC/C=C(\C)CC[C@@H]2[C@@H]1CC2(C)C
Potency [1]: inactive | outcome [2]: inactive | outcome [3]: inactive

COc1nccnc1NS(=O)(=O)c1ccc(N)cc1
Potency [1]: inactive | outcome [2]: inactive | outcome [3]: inactive

CC(C)CCCCOC(=O)c1ccccc1C(=O)OCCCCC(C)C
Potency [1]: inactive | outcome [2]: inactive | outcome [3]: inactive

O=C1c2ccccc2C(=O)N1CCl
Potency [1]: inactive | outcome [2]: inactive | outcome [3]: inactive

Cc1cc(Cl)c(C)cc1Cl
Potency [1]: inactive | outcome [2]: inactive | outcome [3]: inactive

Cc1ccccc1OCC(O)CO (configuration not stated)
Potency [1]: inactive | outcome [2]: inactive | outcome [3]: inactive

CCC(CC)CO
Potency [1]: inactive | outcome [2]: inactive | outcome [3]: inactive

CCCCN
Potency [1]: inactive | outcome [2]: inactive | outcome [3]: inactive

Nc1ccc(S(=O)(=O)Nc2ccc(Cl)nn2)cc1
Potency [1]: inactive | outcome [2]: inactive | outcome [3]: inactive

C=C(C)C(=O)OCC(C)(C)COC(=O)C(=C)C
Potency [1]: inactive | outcome [2]: inactive | outcome [3]: inactive

Cc1ccc(S(=O)(=O)O)c(C)c1
Potency [1]: inactive | outcome [2]: inactive | outcome [3]: inactive

CC(C)(C)c1n[nH]c(=S)n(N)c1=O
Potency [1]: inactive | outcome [2]: inactive | outcome [3]: inactive

CCCOC(OCCC)OCCC
Potency [1]: inactive | outcome [2]: inactive | outcome [3]: inactive

CCC(C)NC(N)=O (configuration not stated)
Potency [1]: inactive | outcome [2]: inactive | outcome [3]: inactive

CCCCCCCCOS(=O)(=O)O
Potency [1]: inactive | outcome [2]: inactive | outcome [3]: inactive

C=C(C)C(=O)OCCOP(=O)(O)OCCOC(=O)C(=C)C
Potency [1]: inactive | outcome [2]: inactive | outcome [3]: inactive

CCNC(=O)C1CC(C)CCC1C(C)C (configuration not stated)
Potency [1]: inactive | outcome [2]: inactive | outcome [3]: inactive

CCCCCCOC(=O)CC
Potency [1]: inactive | outcome [2]: inactive | outcome [3]: inactive

C[C@@H](Oc1ccc(CNC(=O)c2cccnc2Oc2ccc3c(c2)OCO3)c(F)c1)C(=O)O
Potency [1]: inactive | outcome [2]: inactive | outcome [3]: inactive

C=C(C)C(=O)OCCNC(C)(C)C
Potency [1]: inactive | outcome [2]: inactive | outcome [3]: inactive

C=CCCCCCCCCCCCC
Potency [1]: inactive | outcome [2]: inactive | outcome [3]: inactive

On1nnc2ccccc21
Potency [1]: 4.9 µM (active) | outcome [2]: inactive | outcome [3]: inactive

CC(=O)N[C@@H](CCC(=O)O)C(=O)O
Potency [1]: inactive | outcome [2]: inactive | outcome [3]: inactive

CC(S)C(=O)NCC(=O)O (configuration not stated)
Potency [1]: inactive | outcome [2]: inactive | outcome [3]: inactive | outcome [4]: inactive

COCCOCCOCCOCCO
Potency [1]: inactive | outcome [2]: inactive | outcome [3]: inactive

CC(C)c1ccc2cc(C(C)C)ccc2c1
Potency [1]: inactive | outcome [2]: inactive | outcome [3]: inactive | outcome [4]: inactive

OCCC(F)(F)C(F)(F)C(F)(F)C(F)(F)C(F)(F)C(F)(F)C(F)(F)C(F)(F)F
Potency [1]: inactive | outcome [2]: inactive | outcome [3]: inactive

CCOC(=O)CC(=O)c1ccccc1
Potency [1]: inactive | outcome [2]: inactive | outcome [3]: inactive | outcome [4]: inactive

CC1(C)S[C@@H]2[C@H](N=CN3CCCCCC3)C(=O)N2[C@H]1C(=O)O
Potency [1]: inactive | outcome [2]: inactive | outcome [3]: inactive

CCCCCCCCC(=O)Cl
Potency [1]: inactive | outcome [2]: inactive | outcome [3]: inactive

O=C(O)Cc1cn(-c2ccccc2)nc1-c1ccc(Cl)cc1
Potency [1]: inactive | outcome [2]: inactive | outcome [3]: inactive
